# Reference: publication PMC7826789 (International Journal of Molecular Sciences, 2021)
smiles,measurement,setting,value
CCn1c(-c2nonc2N)nc2cncc(C(=O)N3CC[C@H](N)C3)c21.Cl [SB-772077-B],Kinases covered,PIM1,PIM1
O=C1Nc2ccc(I)cc2C1=Cc1cc(Br)c(O)c(Br)c1 [GW305074X],Kinases covered,PIM2,PIM2
NCC1CNC(=O)c2cc3ccc(C(=O)Nc4cccnc4)cc3n2C1 (stereo not drawn) [BI00614644],Kinases covered,PIM3,PIM3
Nc1nccc(-c2c(-c3ccc(F)cc3)ncn2C2CCN(Cc3ccccc3)CC2)n1 [SB-219980],Kinases covered,PIP4K2C,PIP4K2C
O=C(c1ccc(-c2cc(-c3c[nH]nc3-c3ccccn3)ccn2)cc1)N1CCCC1 [GW792479],Kinases covered,PIP4K2C,PIP4K2C
CC(C)N1CC(=O)N(C)c2cnc(Nc3cccc(S(=O)(=O)CCN4CCOCC4)c3)nc21 [BI00009348],Kinases covered,PIP5K1C,PIP5K1C
same,Kinases covered,PIP5K2C,PIP5K2C
CCCc1cc(N2CCCN(C)CC2)nc2sc3c(N)ncnc3c12 [BI00604564],Kinases covered,PIP5K1C,PIP5K1C
Cc1cc(NC(=O)c2cccc(NC(=O)/C=C/CN(C)C)c2)ccc1Nc1nccc(-c2cccnc2)n1 [JNK-IN-7],Kinases covered,PIP5K2C,PIP5K2C
C[C@@H](Oc1cc(-n2cnc3ccc(CN4CCN(C)CC4)cc32)sc1C(N)=O)c1ccccc1C(F)(F)F [GSK461364],Kinases covered,PLK1,PLK1
COc1cc2ncn(-c3cc(OCC4CCCO4)c(C(N)=O)s3)c2cc1OC (stereo not drawn) [GSK204607],Kinases covered,PLK1,PLK1
same,Kinases covered,PLK2,PLK2
same,Kinases covered,PLK3,PLK3
COc1cc2ncn(-c3cc(OCc4ccncc4)c(C(N)=O)s3)c2cc1OC [GSK336313],Kinases covered,PLK2,PLK2
CCn1c(-c2nonc2N)nc2cncc(CNC3CCNCC3)c21 [SB-747651A],Kinases covered,PRK2,PRK2
